Compound activity deposited in PubChem by The Scripps Research Institute Molecular Screening Center.
Fam108B inh = blocks mouse Fam108B hydrolase in RBBP9 counter-screen; recombinant Fam108B, FP-Rh probe fluorescence polarization; inhibition, % at 9.51 µM; 0.33% of 300,000 active; AID 1947;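 active = inhibition above the screen mean inhibition plus 3 SD, computed separately per campaign, cut at about 18% in these data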;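 also: inhibitors lower polarization as less probe binds the enzyme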
LYPLA2 inh = blocks human lysophospholipase 2, a PME1 counter-screen; inhibition, % at 5.9 µM; 0.38% of 320,000 active; recombinant LYPLA2, FP-Rh probe fluorescence polarization; O95372; AID 2177;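 active = inhibition above the screen-wide mean plus 3 SD, limit set per campaign, cut at about 26% in these data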
PME-1 primary = PME-1 (human) inhibition | recombinant PME-1, FP-Rh probe fluorescence polarization | AID 2130 | Q9Y570 | inhibition, % at 5.9 µM | 0.53% of 320,000 active;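 active = inhibition above the campaign mean of all compounds plus 3 SD, cut at about 26% in these data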;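 also: competitive labeling of PME-1 active site by serine hydrolase directed probe; inhibitors block probe labeling so polarization falls and inhibition rises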
Target sequence (Q9Y570 whole entry, looked up): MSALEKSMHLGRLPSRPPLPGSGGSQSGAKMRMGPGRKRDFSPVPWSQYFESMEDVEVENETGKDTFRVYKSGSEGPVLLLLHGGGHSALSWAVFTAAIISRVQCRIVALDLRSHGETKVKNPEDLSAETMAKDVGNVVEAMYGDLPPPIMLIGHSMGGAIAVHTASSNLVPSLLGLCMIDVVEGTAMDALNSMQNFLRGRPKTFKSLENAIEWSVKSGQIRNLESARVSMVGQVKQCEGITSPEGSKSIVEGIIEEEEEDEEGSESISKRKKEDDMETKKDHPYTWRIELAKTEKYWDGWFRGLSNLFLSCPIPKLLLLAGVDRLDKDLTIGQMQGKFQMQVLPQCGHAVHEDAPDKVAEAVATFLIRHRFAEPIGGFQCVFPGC
LYPLA1 counter = counter-screen for PME1 inhibitors: inhibitors of human LYPLA1; recombinant LYPLA1, FP-Rh probe fluorescence polarization; inhibition, % at 5.9 µM; 0.16% of 320,000 active; AID 2174;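 active = inhibition above the mean of all tested compounds plus 3 SD, set per campaign, cut at about 14% in these data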;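 also: inhibitors block serine hydrolase probe labeling of LYPLA1 so polarization falls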
GSTO1 counter = GSTO1 inhibition, counter-screen for RBBP9 inhibitors; P78417; recombinant GSTO1, activity-based probe fluorescence polarization; inhibition, % at 5.96 µM; 1.1% of 300,000 active;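 active = inhibition above the campaign mean inhibition plus 3 SD, cut at about 35% in these data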
Target sequence (P78417 whole entry, looked up): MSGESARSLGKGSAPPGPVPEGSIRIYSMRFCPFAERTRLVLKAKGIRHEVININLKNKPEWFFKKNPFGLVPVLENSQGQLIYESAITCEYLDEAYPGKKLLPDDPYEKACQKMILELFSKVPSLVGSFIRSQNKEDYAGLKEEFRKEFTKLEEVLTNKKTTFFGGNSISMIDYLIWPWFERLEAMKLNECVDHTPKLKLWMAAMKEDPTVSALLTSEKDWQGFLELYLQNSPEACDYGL
PAD4 inh = blocks human protein arginine deiminase 4 | recombinant PAD4, RCA probe fluorescence polarization | inhibition, % at 6.36 µM | AID 485272 | Q9UM07 | 0.41% of 330,000 active;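 active = percent inhibition above a cutoff equal to the mean of all tested compounds plus 3 SD, cut at about 15% in these data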
Fam108b confirm = confirmation of mouse Fam108b serine hydrolase inhibitors | recombinant Fam108b, FP-Rh probe fluorescence polarization | shares compounds with Fam108B inh | 44% of 930 active | AID 1978 | inhibition, % at 9.51 µM;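 active = inhibition above a limit from the primary screen, the mean over all compounds plus 3 SD, cut at about 19% in these data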;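 also: inhibitors free the probe so polarization falls as inhibition rises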
Fam108b ABPP HTS = inhibits mouse Fam108b in gel-based ABPP | inhibition, % at 20 µM | 44% of 260 active | recombinant Fam108b, fluorophosphonate probe | shares compounds with Fam108B inh | AID 588649; in the data active = inhibition above about 40%
Numbers stand for hits; n = inactive; x = not tested or not shown; + = active, no number. The list is not random: actives were taken first. Their share in the collection is about 1.8%.

SMILES | Fam108B inh | LYPLA2 inh | PME-1 primary | LYPLA1 counter | GSTO1 counter | PAD4 inh | Fam108b confirm | others
CN(C)c1ccc2nc3c(=O)[nH]c(=O)nc-3n(CC(O)C(O)C(O)CO)c2c1 (configuration not stated) | n | n | n | n | n | n | x
Cc1cccc(C)c1NC(=O)Cn1c(CN2CCCCC2)nc2ccccc2c1=O | 21 | n | n | n | n | n | n
O=c1cnnc(NCc2ccccc2)[nH]1 | 22 | n | n | n | n | n | n
O=C(COC(=O)COc1cccc(Br)c1)Nc1ccc(F)cc1F | x | n | n | n | x | n | x
Cc1cc2nc(-c3ccc(SCc4ccc(C#N)cc4)nc3)[nH]c2cc1C | 26 | n | n | n | n | n | n
Cc1cc(C(=O)CSc2ncccn2)c(C)n1Cc1ccco1 | 19 | n | n | n | n | n | n
COc1ccc(C2C(C(=O)/C=C/c3ccco3)=C(O)C(=O)N2CCN2CCOCC2)cc1 (configuration not stated) | n | n | n | n | n | n | x
C#CC(=O)N(c1ccc(OC)cc1OC)C(C(=O)NC1CCCC1)c1cccs1 (configuration not stated) | n | n | n | n | n | n | x
Cc1ccc(S(=O)(=O)N(C)C)cc1NC(=O)c1cc(=O)c2ccccc2o1 | 21 | n | n | n | n | n | 33 | Fam108b ABPP HTS=n
O=c1[nH]cc(S(=O)(=O)N2CCCc3ccccc32)c(=O)[nH]1 | n | n | n | n | n | n | x
CC(=O)N1CCN(C(=O)COC(=O)CNC(=O)c2ccc(C)cc2)CC1 | x | n | n | n | x | n | x
COc1cccc(-c2nc(CC(=O)O)cs2)c1OC | n | n | n | n | n | n | x
COC(=O)c1ccc(Sc2ccc(C)cc2)c(N)c1 | n | n | n | n | n | n | x
Cc1cc(C)nc(N/N=C/C2=C(N3CCOCC3)C(=C\c3ccc(Cl)cc3)/CC2)n1 | n | n | n | n | n | n | x
COc1ccc(-c2cnc3c(c2)CCC3(C#N)C#N)cc1 | n | n | n | n | n | n | x
COc1ccc(/C=c2\s/c(=C/C(=O)c3ccc(C)cc3)[nH]c2=O)c(OC)c1 | n | n | 27.0 | n | n | n | x
COc1ccc(Cn2c(O)c(C=Nc3ccc(O)cc3)c3ccccc3c2=O)cc1 | 31 | n | n | n | n | n | n
O=C1c2ccccc2C(=O)C12OC(c1ccccc1)C1(C(=O)c3ccccc3C1=O)C2c1ccc([N+](=O)[O-])cc1 (configuration not stated) | n | n | n | n | n | n | x
CC(C)Cn1c(SCc2nnc(-c3cccs3)o2)nc(O)cc1=O | n | n | n | n | n | n | x
O=C(NC1CCCCC1)c1sc(=S)n2c1[nH]c(=O)c1ccccc12 | 35 | n | n | n | n | n | 32 | Fam108b ABPP HTS=85
CCN(c1ccccc1)c1nc(=O)c2cccnc2s1 | n | n | n | n | n | n | x
O=C1N[C@@H](Cc2ccccc2)COC(=O)[C@@H](Cc2ccc(F)cc2)C/C=C\C[C@@H]1CC(=O)N(CCO)Cc1ccccc1 | x | x | x | x | x | n | x
Cc1ccc(/C(N)=N/OC(=O)CN(C)S(=O)(=O)c2ccc(C)cc2)cc1 | n | n | n | n | n | n | x
O=[N+]([O-])c1ccc(N/N=C/c2c[nH]c3ccccc23)c(S(=O)(=O)Nc2ccc(Cl)cc2)c1 | 38 | n | n | n | n | n | +
Cc1ccc(C(=O)N2CCC(C(=O)c3ccc(Cl)cc3)CC2)cc1 | n | n | n | n | n | n | x
SMILES | Fam108B inh | LYPLA2 inh | PME-1 primary | LYPLA1 counter | GSTO1 counter | PAD4 inh | Fam108b confirm | others
Nc1ccc2c(c1)C(=O)c1ccccc1-2 | n | n | n | n | n | n | x
COc1cc(/C=N/NC(=O)c2ccc(CN3C(=O)c4cccc5cccc3c45)cc2)cc(OC)c1O | 31 | n | n | n | n | n | 22
CCN(CC)c1ccc(NC(=O)c2cc3c(OC)cccc3[nH]2)cc1 | 21 | n | n | n | n | n | n
CN(c1ccccc1)S(=O)(=O)c1ccc(NC(=O)c2nc(S(C)(=O)=O)ncc2Cl)cc1 | 32 | n | 47 | n | n | n | 24
Cc1cccc(C)c1NC(=O)COC(=O)c1cc[n+]([O-])cc1 | n | n | n | n | n | n | x
c1ccc2c(c1)nc(Nc1ccc3c(c1)OCO3)c1nnnn12 | 23 | n | n | n | n | n | n
COc1cccc(NC(=O)CN(C)C(=O)C2CCN(C(=O)c3ccccc3C)CC2)c1 | 19 | n | n | n | n | n | n
CCCCCC(=O)Nc1nc(C)c(-c2csc(Nc3ccc(Cl)cc3)n2)s1 | 20 | n | n | n | n | n | n
C=CCn1c(SCC(=O)c2ccc(O)c(O)c2)nnc1-c1cccc(C)c1 | x | n | n | n | x | n | x
COc1cc(OC)c(OC)cc1/C=N/NC(=O)c1cc(-c2cccn2C)n[nH]1 | n | n | n | n | n | n | x
CCOC(=O)/C(=N/Nc1ccccc1)c1csc(Nc2ccccc2)n1 | 22 | n | n | n | n | n | n
N#C/C(=C\c1coc2ccc(O)cc2c1=O)C(=O)Nc1nc2ccccc2s1 | 44 | n | n | n | n | n | n
O=c1[nH]c(/C(Cl)=C/c2cc(Cl)ccc2O)nc2cc(Cl)ccc12 | n | n | n | n | n | n | x
COc1ccc(OC)c(/C=C2\S/C(=N/NC(=O)c3ccc4ccccc4c3)NC2=O)c1 | 32 | n | n | n | n | n | n
CC1(CCCN2C(=O)c3ccccc3C2=O)OCCO1 | n | n | n | n | n | n | x
CC1(OC(=O)CCc2ccccc2)C(=O)C=C2C=C(c3ccc(C#N)cc3)N(C(CO)CO)C=C2C1=O (configuration not stated) | n | n | n | n | n | n | x
COc1cc(/C=N/NC(=O)c2ccc3c(c2)OCCO3)c(Br)c(Br)c1O | n | n | 44.7 | n | n | n | x
O=C(O)c1ccc(N/N=C/C2=C(N3CCOCC3)C(=C\c3ccccc3)/CC2)cc1 | 19 | n | n | n | n | n | 22
NS(=O)(=O)c1ccc(Nc2nc(-c3ccc(O)cc3O)cs2)cc1 | 23 | n | n | n | n | n | 99 | Fam108b ABPP HTS=n
CCc1nc2ccc(C(=O)NCCc3ccc(OC)cc3)cc2nc1CC | n | n | n | n | n | n | x
Cc1ccc(NS(=O)(=O)c2cccc(C(=O)NCC(c3ccco3)N3CCCC3)c2)cc1 (configuration not stated) | x | n | n | n | x | n | x
N=c1oc2cc(O)ccc2cc1C(=O)Nc1nc2ccccc2s1 | n | n | 30 | n | n | n | x
COc1ccc(-c2[nH]n(-c3ccc([N+](=O)[O-])cc3)c(=O)c2C=NCc2ccc(F)cc2)cc1 | n | n | n | n | n | n | x
CC(NC(=O)Cc1ccccc1)C1COc2ccccc2O1 (configuration not stated) | 125 | n | n | n | n | n | n
